Laboratory results taken from PubChem BioAssay (NCI).
The panel holds about 79,000 compounds, 15% with a hit somewhere; the sample as a whole holds those more often. Active and inactive are the calls of the source. No stated cut-off is given here; in the data, active means growth inhibition above about 70%; inactive means the rest.

Tests used:
[1] = NCI Yeast Anticancer Drug Screen. Data for the rad52 strain (AID 147);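 further: 0% = growth of vehicle-treated control cultures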; conditions: S. cerevisiae rad52 mutant growth inhibition, stronger effect = higher value
How it was run: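 DNA repair-defective yeast; compound exposure; growth scored against vehicle controls.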

[2] = NCI Yeast Anticancer Drug Screen. Data for the wt1 strain (AID 149);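 further: 0% = growth of vehicle-treated wt1 cultures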; conditions: S. cerevisiae wt1 strain (SPY 50644) growth inhibition, stronger effect = higher value
How it was run: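 Growth inhibition read against vehicle controls after compound exposure of the wt1 yeast strain.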

[3] = NCI Yeast Anticancer Drug Screen. Data for the rad50EPP+ strain (AID 151);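 further: 0% = growth of vehicle-treated control cultures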; conditions: S. cerevisiae rad50 mutant strain, stronger effect = higher value
How it was run: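 rad50EPP+ yeast treated with test compounds. Readout: growth vs vehicle control.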

[4] = NCI Yeast Anticancer Drug Screen. Data for the mgt1 strain (AID 153); conditions: S. cerevisiae mgt1 mutant growth inhibition, stronger effect = higher value
How it was run: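 Growth inhibition relative to vehicle controls was scored for the mgt1 yeast strain after compound exposure.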

[5] = NCI Yeast Anticancer Drug Screen. Data for the rad50 strain (AID 155);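 further: 0% = growth of vehicle-only cultures of the same strain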; conditions: S. cerevisiae rad50 strain growth inhibition, stronger effect = higher value
How it was run: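 Readout: growth inhibition relative to vehicle-treated cultures. Compound exposure was carried out in a genetically defined yeast strain deficient in DNA damage repair.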

[6] = NCI Yeast Anticancer Drug Screen. Data for the mec2-1 strain (AID 157); conditions: S. cerevisiae mec2-1 strain, stronger effect = higher value
How it was run: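 Growth inhibition is read against vehicle-treated controls after compound exposure of the mec2-1 yeast strain, which is defective in DNA damage repair or cell cycle control.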

[7] = NCI Yeast Anticancer Drug Screen. Data for the rad14 strain (AID 159);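 further: 0% = growth of vehicle-treated control cultures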; conditions: S. cerevisiae rad14 strain growth inhibition, stronger effect = higher value
How it was run: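 Growth inhibition vs vehicle controls; genetically altered yeast strain (DNA damage repair defect) treated with test compounds.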

[8] = NCI Yeast Anticancer Drug Screen. Data for the sgs1 mgt1 strain (AID 161);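 further: 0% = growth of cultures given vehicle only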; conditions: S. cerevisiae sgs1 mgt1 strain, stronger effect = higher value
How it was run: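 Percent growth inhibition was derived by comparing compound-exposed mutant yeast with vehicle-exposed cultures. The strain carries alterations in DNA damage repair.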

[9] = NCI Yeast Anticancer Drug Screen. Data for the CLN2oe strain (AID 163);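 further: 0% = growth of vehicle-only control cultures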; conditions: S. cerevisiae CLN2oe strain, stronger effect = higher value
How it was run: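 Compound-treated yeast; growth vs vehicle ctrl = % inhibition. Genetically altered strain (cell-cycle control).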

[10] = NCI Yeast Anticancer Drug Screen. Data for the cln2 rad14 strain (AID 165);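 further: 0% = growth equal to vehicle treated cultures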; conditions: S. cerevisiae cln2 rad14 strain, stronger effect = higher value
How it was run: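 Growth inhibition, relative to vehicle-treated controls, is the read-out. The test organism is a yeast strain with defined genetic alterations, cln2 rad14.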

[11] = NCI Yeast Anticancer Drug Screen. Data for the bub3 strain (AID 167); conditions: S. cerevisiae bub3 mutant strain, stronger effect = higher value
How it was run: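 Readout: yeast growth inhibition, expressed relative to vehicle-only wells. The test organism is a mutant strain from a panel with lesions in DNA repair or checkpoint genes.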

[12] = NCI Yeast Anticancer Drug Screen. Data for the wt2 strain (AID 169);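 further: 0% = growth of vehicle-treated yeast cultures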; conditions: S. cerevisiae wt2 strain growth inhibition, stronger effect = higher value
How it was run: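 Compound exposure of yeast; growth compared with vehicle controls; inhibition reported.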

[13] = NCI Yeast Anticancer Drug Screen. Data for the mlh1 strain (AID 171);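 further: 0% = growth of vehicle-treated control cultures of the same strain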; conditions: S. cerevisiae mlh1 strain growth inhibition, stronger effect = higher value
How it was run: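 Compounds are applied to a genetically altered yeast strain, and its growth is compared with that of vehicle-treated cultures to give percent inhibition.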

[14] = NCI Yeast Anticancer Drug Screen. Data for the sgs1 strain (AID 173);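 further: 0% = growth of vehicle-only control cultures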; conditions: S. cerevisiae sgs1 mutant, stronger effect = higher value
How it was run: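 Compounds applied to genetically altered yeast; growth compared with vehicle-treated cultures to give % inhibition.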

[15] = NCI Yeast Anticancer Drug Screen. Data for the mlh1 rad18 strain (AID 175); conditions: S. cerevisiae mlh1 rad18 strain growth inhibition, stronger effect = higher value
How it was run: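 Cells of a genetically altered yeast strain, deficient in DNA damage repair, were treated with compound. Their growth was then compared with that of vehicle-treated cultures to give inhibition.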

[16] = NCI Yeast Anticancer Drug Screen. Data for the rad18 strain (AID 177); conditions: S. cerevisiae rad18 mutant growth inhibition, stronger effect = higher value
How it was run: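 Compounds are applied to a repair-deficient yeast strain, and growth is compared with that of vehicle-treated cultures to give percent inhibition.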

[17] = at 5.0 µM (retest, dose inferred, filed as 0.5)
[18] = at 50.0 µM (retest, dose inferred, filed as 5.0)

Measured: growth inhibition

NC1=NNC2(C(N)=N1)c1ccccc1-c1ccccc12
inactive: [1]; at 1.2 µM -18% | [1]; at 3.7 µM -14% | [1]; at 11.0 µM -16% | [1]; at 33.0 µM 16% | [2]; at 1.2 µM 4% | [2]; at 3.7 µM 3% | [2]; at 11.0 µM -4% | [2]; at 33.0 µM 12% | [3]; at 1.2 µM 3% | [3]; at 3.7 µM 7% | [3]; at 11.0 µM 2% | [3]; at 33.0 µM 44% | [4]; at 1.2 µM 12% | [4]; at 3.7 µM 6% | [4]; at 11.0 µM 3% | [4]; at 33.0 µM 30% | [5]; at 1.2 µM -7% | [5]; at 3.7 µM -12% | [5]; [17] -32% | [5]; at 11.0 µM -9% | [5]; at 33.0 µM 32% | [6]; at 1.2 µM 11% | [6]; at 3.7 µM 12% | [6]; [17] -1% | [6]; at 11.0 µM 11% | [6]; at 33.0 µM 29% | [6]; [18] 18% | [7]; at 1.2 µM -18% | [7]; at 3.7 µM -22% | [7]; at 11.0 µM -25% | [7]; at 33.0 µM 1% | [8]; [17] -9% | [8]; [18] 43% | [8]; at 50.0 µM 64.5% | [9]; at 1.2 µM 9% | [9]; at 3.7 µM 15% | [9]; at 11.0 µM 21% | [9]; at 33.0 µM 39% | [10]; [17] 3% | [10]; [18] 57% | [11]; at 1.2 µM 26% | [11]; at 3.7 µM 25% | [11]; [17] -27% | [11]; at 11.0 µM 26% | [11]; at 33.0 µM 38% | [11]; [18] 54% | [11]; at 50.0 µM 45.1% | [12]; at 1.2 µM -10% | [12]; at 3.7 µM -16% | [12]; at 11.0 µM -18% | [12]; at 33.0 µM -2% | [13]; at 1.2 µM 10% | [13]; at 3.7 µM -2% | [13]; at 11.0 µM 3% | [13]; at 33.0 µM 53% | [14]; at 1.2 µM 12% | [14]; at 3.7 µM 17% | [14]; at 11.0 µM 11% | [14]; at 33.0 µM 33% | [15]; [17] -25%
active: [1]; at 100.0 µM 96% | [2]; at 100.0 µM 97% | [3]; at 100.0 µM 76% | [4]; at 100.0 µM 98% | [5]; [18] 93% | [5]; at 50.0 µM 86.2% | [5]; at 100.0 µM 94% | [6]; at 50.0 µM 71.9% | [6]; at 100.0 µM 96% | [7]; at 100.0 µM 97% | [9]; at 100.0 µM 97% | [10]; at 50.0 µM 81% | [11]; at 100.0 µM 97% | [12]; at 100.0 µM 97% | [13]; at 100.0 µM 97% | [14]; at 100.0 µM 97% | [15]; [18] 81% | [15]; at 50.0 µM 79.3%

O/N=C\c1c(O)ccc2ccccc12
active: [1]; at 100.0 µM 72% | [3]; at 100.0 µM 74% | [5]; [18] 74% | [5]; at 100.0 µM 71% | [7]; at 100.0 µM 75% | [8]; [18] 74% | [8]; at 50.0 µM 78.8% | [11]; [18] 88% | [11]; at 50.0 µM 75% | [14]; at 100.0 µM 80% | [15]; [18] 89% | [15]; at 50.0 µM 73.2%
inactive: [1]; at 1.2 µM -4% | [1]; at 3.7 µM 0% | [1]; at 11.0 µM 7% | [1]; at 33.0 µM 31% | [2]; at 1.2 µM -2% | [2]; at 3.7 µM -5% | [2]; at 11.0 µM 0% | [2]; at 33.0 µM 5% | [2]; at 100.0 µM 22% | [3]; at 1.2 µM 2% | [3]; at 3.7 µM 10% | [3]; at 11.0 µM 19% | [3]; at 33.0 µM 54% | [4]; at 1.2 µM -4% | [4]; at 3.7 µM 1% | [4]; at 11.0 µM 1% | [4]; at 33.0 µM 7% | [4]; at 100.0 µM 52% | [5]; at 1.2 µM 1% | [5]; at 3.7 µM 3% | [5]; [17] -11% | [5]; at 11.0 µM 10% | [5]; at 33.0 µM 42% | [5]; at 50.0 µM 63% | [6]; at 1.2 µM -1% | [6]; at 3.7 µM 0% | [6]; [17] -2% | [6]; at 11.0 µM 2% | [6]; at 33.0 µM 12% | [6]; [18] 20% | [6]; at 50.0 µM 47.4% | [6]; at 100.0 µM 33% | [7]; at 1.2 µM -1% | [7]; at 3.7 µM 0% | [7]; at 11.0 µM 7% | [7]; at 33.0 µM 39% | [8]; [17] -6% | [9]; at 1.2 µM -6% | [9]; at 3.7 µM -6% | [9]; at 11.0 µM -5% | [9]; at 33.0 µM 3% | [9]; at 100.0 µM 28% | [10]; [17] -4% | [10]; [18] 21% | [10]; at 50.0 µM 10.3% | [11]; at 1.2 µM -4% | [11]; at 3.7 µM 0% | [11]; [17] 19% | [11]; at 11.0 µM 2% | [11]; at 33.0 µM 11% | [11]; at 100.0 µM 27% | [12]; at 1.2 µM -4% | [12]; at 3.7 µM -2% | [12]; at 11.0 µM -7% | [12]; at 33.0 µM 1% | [12]; at 100.0 µM 55% | [13]; at 1.2 µM -3% | [13]; at 3.7 µM -1% | [13]; at 11.0 µM 4% | [13]; at 33.0 µM 22% | [13]; at 100.0 µM 65% | [14]; at 1.2 µM 10% | [14]; at 3.7 µM 30% | [14]; at 11.0 µM -5% | [14]; at 33.0 µM 41% | [15]; [17] 3% | [16]; at 1.2 µM -3% | [16]; at 3.7 µM 0% | [16]; at 11.0 µM 6% | [16]; at 33.0 µM 30% | [16]; at 100.0 µM 69%
